# Sampled rows, rich in hits. Any-hit rate of the full collection: about 27%.
# sEH act = soluble epoxide hydrolase (human) activation; P34913; purified human sEH enzymatic activity, activator screen; activation, % at 2 µM; hit rate 0.04% among 91,000; in the data active = activation above about 37%
# CYP2C9 inhib = human CYP2C9 inhibition. P11712. CYP2C9 Supersomes, luciferin-H conversion, luminescence. inhibition, % at 5 µM. hit rate 20% among 96,000. AID 777;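 active = blocking of liver enzyme CYP2C9 beyond about 50% at 5 µM, limit read from the data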
# Target sequence (P11712 whole entry, looked up): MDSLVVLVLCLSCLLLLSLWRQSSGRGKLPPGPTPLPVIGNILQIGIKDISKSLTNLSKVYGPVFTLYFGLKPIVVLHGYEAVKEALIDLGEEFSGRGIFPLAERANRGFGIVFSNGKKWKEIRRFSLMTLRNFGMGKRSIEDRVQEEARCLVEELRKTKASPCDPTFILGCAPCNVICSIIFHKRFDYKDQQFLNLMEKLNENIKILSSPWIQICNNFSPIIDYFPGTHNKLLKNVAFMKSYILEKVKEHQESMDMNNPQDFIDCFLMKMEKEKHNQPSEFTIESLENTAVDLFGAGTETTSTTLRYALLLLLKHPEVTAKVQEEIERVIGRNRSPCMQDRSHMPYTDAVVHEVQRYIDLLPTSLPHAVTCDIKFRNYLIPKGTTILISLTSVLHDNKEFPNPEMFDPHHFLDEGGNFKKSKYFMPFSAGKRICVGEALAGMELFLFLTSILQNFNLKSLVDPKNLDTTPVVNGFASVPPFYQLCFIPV
# CYP2C9 act = activators of human CYP2C9 | P11712 | hit rate 1.4% among 96,000 | activation factor at 5 µM | recombinant CYP2C9, luciferin-H conversion, luminescence; stronger effect = higher value; factor 1 = untreated enzyme, 0 = blocked | AID 1024;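 active = activation factor of 2 or more for CYP2C9 at a 5 µM dose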;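 note: 0 = sulfaphenazole-blocked wells and 1 = vehicle-only wells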
# CYP2C19 activ = increases human CYP2C19 enzyme activity; recombinant CYP2C19, luciferin-H EGE luminescence; stronger effect = higher value; 0 = fully inhibited enzyme, 1 = untreated enzyme; activation factor at 5 µM; 96,000 tested, under 10 active;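 active = activation factor of at least 2 at 5 µM in the primary screen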;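 note: 0 = wells with 2.5 mM tranylcypromine and 1 = vehicle-only wells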
# CYP2C19 inhib = human CYP2C19 inhibition. P33261. CYP2C19 Supersomes, luciferin-H EGE luminescence, 30 min. inhibition, % at 5 µM. hit rate 21% among 96,000;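 active = CYP2C19 inhibition above a set limit at 5 µM in the primary screen, cut at about 50% in these data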;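 note: plate controls were negative control wells for no effect and 2.5 mM tranylcypromine positive control for full effect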
# sEH inhibitor = soluble epoxide hydrolase (human) inhibition; P34913; recombinant human sEH enzymatic activity assay; inhibition, % at 2 µM; hit rate 0.34% among 91,000; in the data active = inhibition above about 80%
# An asterisk follows results filed as active; nt = no result given.
SMILES,sEH act,CYP2C9 inhib,CYP2C9 act,CYP2C19 activ,CYP2C19 inhib,sEH inhibitor
CC1(C)CC(=O)C2=C(C1)NCN(Cc1ccc3c(c1)OCO3)C2,-2,85*,0.1,0.9,15,2
CCOc1ccccc1NC(=O)c1c(NC(=O)CNCc2ccco2)sc2c1CCC2,nt,16,0.8,1,4,nt
CNC(=O)NC(=O)CSc1ccc(NC(C)=O)cc1,2,0,1,1,2,-2
CCNc1ccc(Br)cc(C(=O)/C=C/c2ccccc2Cl)c1=O,3,nt,nt,nt,nt,-6
Cc1c(Cc2ccccc2)c(=O)oc2c(C)c(OCc3nn[nH]n3)ccc12,2,81*,0.2,1,-1,-5
O=c1oc2ccccc2c(O)c1CN1CCCCC1,nt,94*,0.1,0.5,52*,nt
CCOC(=O)c1c(NC(=O)CSc2n[nH]c(CNc3ccccc3)n2)sc(C)c1C,-55,nt,nt,nt,nt,56
Cc1nn(Cc2ccccc2)c(C)c1NC(=O)c1noc2c1CCc1ccccc1-2,8,61*,0.4,0.6,38,-10
O=S(=O)(c1ccc2oc3ccc(S(=O)(=O)N4CCCCC4)cc3c2c1)N1CCCCC1,-7,66*,0.3,1,5,8
CC1Cc2ccccc2N1C(=O)CSc1nc2c(c(=O)n(C)c(=O)n2C)n1Cc1ccccc1 (centres undefined),nt,96*,0,0.2,76*,nt
COC(=O)CC1=C(C(=O)OC)C(c2cc(OC)c(OC)cc2OC)C(C#N)=C(N)O1 (centres undefined),8,49,0.5,0.7,34,-8
CCCn1c(N)c(C(=O)COC(=O)c2c(C)noc2C)c(=O)n(C)c1=O,8,51*,0.5,0.9,14,-11
COc1ccc(-c2cc(CCCC(=O)NCc3ccccn3)no2)cc1,nt,67*,0.3,0.4,56*,nt
CCOC(=O)C1CCN(C(=O)c2oc3ccc(S(=O)(=O)N4CC(C)CC(C)C4)cc3c2C)CC1 (centres undefined),21,35,0.7,0.7,35,-20
O=C(CSc1ncc(-c2ccccc2)n1C1CCCC1)N1CCc2ccccc21,3,51*,0.5,0.3,65*,-3
O=C(CSc1nnnn1C1CCCC1)NCc1ccc2c(c1)OCO2,-2,61*,0.4,0.6,36,3
CN1C(=O)N(C)C2(c3ccccc3)N(C)C(=O)NC12c1ccccc1 (centres undefined),6,-1,1,1.1,-8,-8
Cn1c(=O)c2c(nc(CN3CCN(c4cccc(Cl)c4)CC3)n2CCc2ccccc2)n(C)c1=O,5,nt,nt,nt,nt,-2
CC1CCc2nc(NC(=O)C3CCCO3)sc2C1 (centres undefined),-3,3,1,1,-5,1
C(=N\c1nccs1)/c1c[nH]c2ccccc12,8,-25,1.2,1,2,-7
O=c1c2ccccc2nc2n1CCN2Cc1ccc(Cl)cc1,nt,67*,0.3,0.3,74*,nt
CC(=O)C1=C(C)NC(SCC(=O)c2ccccc2)=C(C#N)C1CC(C)C (centres undefined),6,59*,0.4,0.6,42,-5
CC1(C)CC(=O)C2=C(C1)N(Cc1cccnc1)C(=O)C2(NC(=O)c1ccc(F)cc1)C(F)(F)F (centres undefined),13,23,0.8,0.8,20,-13
CC1CCCC(NC(=O)c2ccc(CNc3c(N4CCCC4)c(=O)c3=O)cc2)C1C (centres undefined),nt,-1,1,1,0,nt
O=C(Nc1cccc(Cl)c1)c1csc(-c2ccccc2)n1,-5,58*,0.4,1.1,-10,5
SMILES,sEH act,CYP2C9 inhib,CYP2C9 act,CYP2C19 activ,CYP2C19 inhib,sEH inhibitor
CCOC(=O)N1CCN(C(=O)c2cn(CCOC)c(=O)c3c2c2ccccc2n3C)CC1,-8,-2,1,1.1,-10,6
Cn1c(SCC(=O)N2CCc3ccccc32)nc2cccnc21,12,37,0.6,0.2,82*,-15
O=C(COC(=O)[C@H](Cc1ccccc1)NC(=O)c1ccco1)NCc1ccccc1,-12,91*,0.1,0.3,71*,13
CCCOc1ccc(NC2=CC(=O)CC(C)(C)C2)cc1,1,79*,0.2,0.6,37,-2
CC(=O)COc1ncn(-c2ccccc2)n1,11,4,1,1.1,-8,-10
CC(C)CCNC(=O)CCS(=O)(=O)c1cccc2nonc12,nt,-34,1.3,0.4,55*,nt
CCOc1ccc(S(=O)(=O)NCC(=O)N(C)Cc2cccnc2)cc1,2,-2,1,0.7,29,-1
Cc1cc(C(=O)CSc2nnnn2-c2ccc(Cl)cc2)c(C)n1CC1CCCO1 (centres undefined),-15,12,0.9,0.4,64*,13
